Results from PubChem BioAssay AID686978 (National Center for Advancing Translational Sciences (NCATS), 2013).
The whole screen tested about 420,000 compounds, of which about 64,000 (15%) were called active. Another 27% or so got no clear call; they are omitted. The list is a sample of the results. A call without a number means that no potency is given here. A number with no mark means an inactive call. Calls come from the whole dose curve; as a rule, active = well fitted inhibition curve with a large enough effect; inconclusive = small, poorly fitted or top-dose-only effect; inactive = flat fitted curve, though single readings scatter.

test: qHTS for Inhibitors of human tyrosyl-DNA phosphodiesterase 1 (TDP1): qHTS in cells in absence of CPT; conditions: DT40 Tdp1-/- hTDP1 cells, no CPT, ATP luminescence, 48 h; activity change, negative = growth inhibition: at 46.2 µM (top of the series); note: nearly all actives have a fitted effect of over 55% in size
In short: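 Luminescent ATP content (CellTiter-Glo) served as the growth readout. Knockout chicken DT40 cells expressing human TDP1 were exposed to compounds without camptothecin for a minimum 48 hr at 37 °C.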
Potency is the fitted concentration of half-maximal effect.

Structure (SMILES)	Potency	activity change, negative = growth inhibition
O=C(Nc1ccccc1Cl)N1CCN(c2ccc3nncn3n2)CC1	inactive	
CN(C)C(=O)c1ccc(NC(=O)COC(=O)c2cc3c(s2)CCCCC3)cc1	inactive	
CSc1nc2nc(-c3cccc(C(F)(F)F)c3)ccn2n1	inactive	
CN(C(=O)CCNC(=O)Cn1ccc2ccccc2c1=O)c1ccc(Br)cc1	inactive	
COc1ccc(Cn2c(=O)cc(C)[nH]c2=S)cc1	inactive	
N=C1C(c2nc3ccccc3[nH]2)=C(O)CN1NC(=O)c1c[nH]c2ccccc12	inactive	
Cc1cccc(NS(=O)(=O)c2ccc(-c3cnc(C4CC4)o3)cc2)c1	0.58 µM (active)	
O=C(CNS(=O)(=O)c1cccc(C(F)(F)F)c1)Nc1ccccc1F	inactive	
CCOC(=O)C1CCN(C(=O)c2ccc3c(=O)n4nc(Nc5ccccc5CC)sc4nc3c2)CC1	10.3 µM (active)	
CCN(CC(=O)NCc1cccs1)S(=O)(=O)c1ccc(NC(C)=O)cc1	inactive	
CCc1ccc(NC(=O)c2cc(S(=O)(=O)N3CCCC(C)C3)cn2C)cc1 (stereo not drawn)	inactive	
O=C(NCc1cccnc1)c1cn(-c2ccccc2)nc1-c1cccs1	inactive	
O=c1c(O)c(Br)ccc2c(Br)c(O)c(O)c(O)c12		8.26% [at 9.04 µM]
O=C(Nc1ccnn1C1CCN(C/C=C/c2ccc(F)cc2)CC1)C1CCCC1	inactive	
Cn1c(=NC(=O)CSCC(=O)N2CCOCC2)sc2ccccc21	inactive	
Cn1ccnc1-c1nnn(-c2ccc(F)cc2)n1	inactive	
O=C(Nc1ccccc1Cl)N1CCC(CN2CCCCC2)CC1	inactive	
CCN(C(=O)Cn1c(=O)nc(-c2ccccc2)c2cc(Cl)ccc21)c1cccc(C)c1	inactive	
Cc1cc(=O)n2nc(N3CCCC(C(=O)NCc4ccc(Cl)cc4)C3)sc2n1 (stereo not drawn)	inactive	
Cc1cccnc1NC(=O)c1cccc(S(=O)(=O)N2CCN(c3ccc(F)cc3)CC2)c1	16.4 µM (active)	
CCCc1nn(C)c2c(=O)[nH]c(-c3cc(S(N)(=O)=O)ccc3OCC)nc12	inactive	
CNS(=O)(=O)c1ccc2c(c1)[nH]c(=S)n2C	inactive	
O=C(NCc1ccccc1)C1=C[C@@H](C2CCCCC2)C[C@@H](OCc2ccc(CO)cc2)O1	16.4 µM (active)	
CC(=O)Nc1ccc(S(=O)(=O)NNC(=O)CCc2ccccc2)cc1	inactive	
Nc1nc(SCC(=O)NN(c2ccccc2)c2ccccc2)n[nH]1	inactive	
CC(=O)Nc1ccc(N2C(=O)C3C4C=CC(CC4)C3C2=O)cc1 (stereo not drawn)	inactive	
CC1=C(C(=O)Nc2ccc(Cl)cc2)C(c2ccco2)NC(=O)N1 (stereo not drawn)	inactive	

Structure (SMILES)	Potency	activity change, negative = growth inhibition
CC(C)CCN1CCN=C1N(C)C	inactive	
FC(F)(F)Oc1ccc(-c2cn3cccnc3n2)cc1	inactive	
Cc1ccc(C)c(N2CCN(C(=O)Cn3nc(C)c4sc5ccccc5c4c3=O)CC2)c1	23.1 µM (active)	
CCCc1ccc(OCC(O)CN2CCN(CCO)CC2)cc1 (stereo not drawn)	inactive	
COc1ccc(CC(NC(C)=O)C(=O)NC2CCN(C(=O)c3ccc(OC)c(OC)c3)CC2)cc1OC (stereo not drawn)	inactive	
CC(=O)c1ccc(NC(=S)NC(=O)CC(C)C)cc1	inactive	
CCCC(CCC(=O)OC)(C(=O)OCC)c1csc(N)n1 (stereo not drawn)	inactive	
COc1ccccc1OCCNCC(O)COc1cccc2[nH]c3ccccc3c12 (stereo not drawn)	16.4 µM (active)	
O=C(CSc1nccn1Cc1ccc(Cl)cc1)NCc1ccccc1	29.1 µM (active)	
CC1=CC(C)(C)NC(=S)N1NC(=O)c1ccccc1Cl	inactive	
CCOc1ccccc1NC(=S)N1CCN(c2cccc(C)c2C)CC1	8.2 µM (active)	
O=C(O)c1ccc(/C=N/NC(=S)NCc2ccccc2)cc1	inactive	
O=C(CN1C(=O)c2ccccc2C1=O)NCc1ccc(C(=O)O)cc1	inactive	
CCCc1nnc(NC(=O)c2cc(OC)cc(OC)c2)s1	inactive	
CN1OC[C@@H]2CN(C(=O)c3cccnc3)[C@H](c3ccc(N4CCCCC4)cc3)C[C@@H]21	inactive	
O=S(=O)(c1cccc(C(F)(F)F)c1)N1CCN(c2nc(-c3cccs3)nc3ccccc23)CC1	inactive	
CCC(=O)N1CCc2cc(S(=O)(=O)CCC(=O)N3CCN(c4ccccc4F)CC3)ccc21	inactive	
CCOCCOC(=O)C1=C(C)NC(=O)NC1c1ccc2c(c1)OCO2 (stereo not drawn)	inactive	
Oc1ccc(/C=N/NC2=NCCCCC2)c(O)c1	inactive	
Cc1ccc(S(=O)(=O)NCCSc2ccccc2)cc1[N+](=O)[O-]	inactive	
COc1ccc(-c2nn(-c3ccccc3)cc2/C=N/Nc2ccccn2)cc1OC	5.8 µM (active)	
COc1cc(C(=O)N/C(=C\c2cn(C)c3ccccc23)C(=O)N2CCOCC2)cc(OC)c1OC	inactive	
Cc1ccc(Cc2cncc(O)c2)cc1S(=O)(=O)O	inactive	
CN(C(=O)CSc1nnc(-c2ccc(C(C)(C)C)cc2)n1C)C1CCS(=O)(=O)C1 (stereo not drawn)	inactive	
CN(C)Cc1c(C(=O)N/N=C/c2ccccc2OCc2ccc(F)cc2)nnn1-c1nonc1N	inactive	
CC(C)Cn1c(N)c(C(=O)NCc2cccs2)c2nc3ccccc3nc21	20.6 µM (active)	
